Only some compounds are listed: those with a hit (about 1.9% of all), similar ones and a draw of the others.
S1P4 ag – human S1P4 receptor agonism; activation, % at 4.98 µM; S1P4-expressing cell line, agonist reporter assay; hit rate 0.35% among 220,000; O95977; AID 1509; in the data active means activation above about 11%
S1P4 antagonist – human S1P4 receptor antagonism; S1P4-expressing cells, antagonist mode, reporter read-out; inhibition, % at 4.98 µM; hit rate 0.26% among 220,000; AID 1510; in the data active means inhibition above about 29%
EP2 mod – EP2 receptor (human) modulation; EP2-expressing cells, cAMP HTRF FRET, PGE2 co-stimulation; induction, % at 25 µM; hit rate 0.83% among 260,000;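 active means compounds whose cAMP rise, as percent of the full-agonist control response, exceeds 60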;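 further: rat C6 glioma line stably carrying human EP2 under a CMV promoter; the protocol text gives 20 µM as final concentration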
Target sequence (P43116 whole entry, looked up): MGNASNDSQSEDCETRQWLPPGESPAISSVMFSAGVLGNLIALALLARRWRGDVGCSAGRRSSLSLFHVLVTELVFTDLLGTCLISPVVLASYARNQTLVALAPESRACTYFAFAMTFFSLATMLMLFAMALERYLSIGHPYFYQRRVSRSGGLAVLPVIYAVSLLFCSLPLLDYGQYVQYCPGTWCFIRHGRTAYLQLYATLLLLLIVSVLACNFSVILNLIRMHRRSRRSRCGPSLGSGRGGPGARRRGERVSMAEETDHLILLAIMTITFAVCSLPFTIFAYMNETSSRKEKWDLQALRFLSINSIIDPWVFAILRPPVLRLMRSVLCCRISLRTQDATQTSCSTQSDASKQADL
S1P3 antagonist – antagonists of human S1P3 receptor | Q99500 | CHO S1P3 NFAT-BLA reporter, FRET fluorescence, antagonist mode | inhibition, % at 4.98 µM | hit rate 0.27% among 170,000;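 active means inhibition above the plate cutoff, the mean inhibition of test wells on that plate plus 3 SD, cut at about 28% in these data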;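 further: cells challenged with S1P at its EC80 of 0.8 µM; blue over green emission ratio from cleaved BLA substrate after 4 h stimulation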
Pf gamet viab – kills late stage P. falciparum gametocytes; P. falciparum stage V gametocytes, ATP luminescence, 24 h; inhibition, % at 10.9 µM; hit rate 0.065% among 150,000; AID 743093;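 active means inhibition above the mean plus 3 SD of compounds within the control limits, set per campaign, cut at about 38% in these data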
EP2 antag – inhibitors of human EP2 prostaglandin E2 receptor. P43116. C6 glioma cells expressing human EP2, cAMP TR-FRET; cells stimulated with saturating PGE2. inhibition, % at 25 µM. hit rate 0.52% among 260,000. AID 1422;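 active means percent inhibition above 40 after rounding to a whole number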;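 further: rat C6 glioma host cells with rolipram phosphodiesterase inhibitor present; the protocol text gives 20 µM as final concentration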
A number is an active result; i = inactive; nt = not tested or not shown; ! = not confirmed by another sample.

SMILES	S1P4 ag	S1P4 antagonist	EP2 mod	S1P3 antagonist	Pf gamet viab	EP2 antag
O=[N+]([O-])c1ccc2c(N=Nc3ccc4ccccc4c3O)c(O)cc(S(=O)(=O)O)c2c1	nt	nt	i	nt	nt	50.5
CCc1cccc(CC)c1NC(=O)C1CC(=O)N(c2ccc(OC)cc2)C1 (stereo not drawn)	nt	nt	i	nt	nt	i
CCOC(=O)CSC1=NC(=O)/C(=C\c2ccc(OC(C)=O)cc2)S1	i	i	i	nt	i	53
COc1ccc(S(=O)(=O)N2c3ccccc3OCC2C(C)(C)C)cc1 (stereo not drawn)	i	i	62	i	i	i
Cc1cc(-c2n[nH]c(=S)n2Cc2ccccc2)cs1	i	i	i	i	nt	i
Cc1cc(/C=N/n2cnnc2)c(C)n1-c1ccc(Cl)cc1Cl	i	i	i	i	nt	i
O=C(CSc1nnc(-c2ccccc2Cl)o1)Oc1ccc(Br)cc1	i	i	i	nt	nt	47!
COc1cc2c3nnc(-c4ccc(F)cc4)c-3cn(Cc3ccc(F)cc3)c2cc1OC	i	i	i	nt	nt	i
Cc1ccc(C(=N)c2ccccc2Cc2cccc3ccccc23)c2ccccc12	nt	nt	i	nt	nt	40
COc1cccc(=O)c2c(C)n(C)c(C)c12	i	i	i	i	39	i
CCCn1c(=N)c(C(=O)OC)cc2c(=O)n3cc(C)ccc3nc21	nt	nt	i	nt	nt	i
COc1ccc(CCNC(=O)Cn2c(=O)n(-c3ccc(F)cc3F)c(=O)c3sccc32)cc1OC	i	i	i	i	i	i
Clc1nssc1=Nc1ccccc1	i	i	i	i	nt	i
CCn1c(Cc2ccccc2)nnc1SCC(=O)Nc1sc2c(c1C#N)CCCC2	nt	nt	i	nt	nt	i
COc1ccc2[nH]c(=O)c3c(c2c1)OC(C)(C)C=C3	i	i	i	67	nt	i
CCN(CC)c1ccc(/C=C/c2nc3ccccc3s2)cc1	i	i	i	nt	nt	i
O=C(NC1CCN(S(=O)(=O)c2cccc(F)c2)CC1)C1CCCCC1	nt	nt	i	nt	nt	i
O=C(CCc1ccccn1)NC1CCCc2c1cnn2-c1ccc(F)cc1F (stereo not drawn)	i	i	i	i	i	i
CCCN(CCC)S(=O)(=O)c1ccc(N2CCCC2=O)c([N+](=O)[O-])c1	i	i	i	i	i	i
CCOP1(=O)OCC2OC(n3cnc4c(N)ncnc43)C(O)C2O1 (stereo not drawn)	i	i	103.6	i	i	i
CCOC(=O)c1csc(N)c1-c1ccc([N+](=O)[O-])cc1	i	i	63	i	i	i
Cc1ccc(NC(=O)CCn2c(=O)[nH]c3ccsc3c2=O)cc1	i	i	i	i	i	i
Oc1cc(CN2COc3ccccc32)c(O)cc1CNC1CCCCC1	nt	nt	i	nt	nt	118
O=c1n(CN2CCOCC2)c2cccnc2n1Cc1ccco1	nt	nt	i	nt	nt	i
Cc1ccc2nc3c(cc(C#N)c(=O)n3CCN3CCOCC3)c(=O)n2c1	nt	nt	nt	i	nt	nt
SMILES	S1P4 ag	S1P4 antagonist	EP2 mod	S1P3 antagonist	Pf gamet viab	EP2 antag
Cc1cccc(Oc2ccccc2NC(=O)c2cnccn2)c1	i	i	60.9	nt	i	i
COc1ccc(-n2nnnc2S(=O)(=O)CC(=O)N2CCCCC2)cc1	i	54	i	i	nt	i
CC(=O)c1sccc1NC(=O)c1ccccc1C(=O)O	i	i	85	i	i	i
COc1ccc(NC(=O)Cn2nc(C(F)(F)F)c3c2CCC3)c(OC)c1	nt	nt	i	nt	nt	i
S=C(NCCCN1CCOCC1)NC1CCCC1	i	i	i	i	i	93
COc1cccc(C(=O)COc2ccccc2-c2ccccc2)c1	i	i	61	i	i	i
COc1ccc(-n2nnnc2S(=O)(=O)Cc2ccc(C(=O)O)cc2)cc1	i	i	i	i	i	i
Cc1cc(C)c2cc(C(c3nnnn3C3CCCCC3)N3CCCc4ccccc43)c(=O)[nH]c2c1 (stereo not drawn)	nt	nt	71	nt	nt	i
c1ccc(B2OC[C@@H]3OB(c4ccccc4)O[C@H]([C@@H]4COB(c5ccccc5)O4)[C@H]3O2)cc1	nt	nt	i	nt	nt	41
CN(CCO)c1nc(N)c(C#N)c(CC#N)c1C#N	i	i	i	i	i	i
